Laboratory results as given in the supplement of paper PMC13380429.

Test system: Vero E6 infected with SARS-CoV-2
Assay: inhibition of SARS-CoV-2 cytopathic effect; higher = more antiviral protection, active = above 15
Conditions: 48 h

Measured: inhibition of SARS-CoV-2 cytopathic effect

CC(C)NCCN(C(C)C)S(=O)(=O)c1ccc(Cl)cc1Cl
inactive: 1 nM 1.45% | 8.33 nM -1.25% | 100 nM 0.74% | 833.33 nM -2.09% | 10000 nM -5.49%

CCOC(=O)CSCCC1NC(C(=O)O)CS1 (stereo not given) [letosteine]
inactive: 1 nM -0.45% | 8.33 nM -0.54% | 100 nM 3.16% | 833.33 nM 2.53% | 10000 nM 5.67%

O=C(OCC(O)CO)c1ccccc1Nc1ccnc2cc(Cl)ccc12 (stereo not given) [glafenine]
inactive: 1 nM -1.53% | 8.33 nM 0.88% | 100 nM 2.29% | 833.33 nM -3.09% | 10000 nM -2.34%

CCOC(=O)[C@@H](N)Cc1ccc(O)c(O)c1 [etilevodopa]
inactive: 1 nM 3.02% | 8.33 nM 1.51% | 100 nM 2.32% | 833.33 nM 0.72% | 10000 nM 0.9%

CC(C)NC(=O)COc1cccc(-c2nc(Nc3ccc4[nH]ncc4c3)c3ccccc3n2)c1
inactive: 1 nM -1.49% | 8.33 nM -1.42% | 100 nM 0.74% | 833.33 nM 1.37% | 10000 nM 1.49%

COc1cc2c(NC3CCN(C)CC3)nc(N3CCCN(C)CC3)nc2cc1OCCOCCN(C)C
inactive: 1 nM -0.25% | 8.33 nM 0.8% | 100 nM -0.4% | 833.33 nM 2.99% | 10000 nM -3.09%

CCC(CC)Nc1nc(C)c(-c2ccc(OC(F)(F)F)cc2OC)nc1OC
inactive: 1 nM 1.38% | 8.33 nM 3.16% | 100 nM 1.61% | 833.33 nM 0.57% | 10000 nM -0.01%
